# Results taken from PMC9911399, “Two distinct binding modes provide the RNA-binding protein RbFox with extraordinary sequence specificity”.
# Numbering of substitutions follows the chain as printed; changes in the protein carry UniProt numbers. The full ranking holds about 16,000 sequences; the median of “ka relative to ugcaugu” is about 0.096, and the highest 2% start at about 0.35. This excerpt belongs to a sample that is enriched for the highest values.
# T1: RBFOX1 RRM RbFoxmut (Fox-RRM*) (Homo sapiens, UniProt Q9NWB1 109-208, R118D;E147R;N151S;E152T)
# T1 sequence: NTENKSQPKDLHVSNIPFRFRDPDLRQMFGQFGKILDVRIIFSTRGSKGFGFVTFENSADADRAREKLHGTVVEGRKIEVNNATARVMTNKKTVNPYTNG
# B1: UCUUCUA (DNA:RNA)
# RNA: GGGAGACCGGAAUUCAGAUUGUCCUCUUCUAUUAAAUCCCGUCGUAGCCACCA
# DNA 1: CAATCTGAATTCCGGTCTCCC
# DNA 2: TGGTGGCTACGACGGGATT
# B2: CCUCCAG (DNA:RNA)
# RNA: B1 RNA with U25C, U28C, U30A, A31G
# DNA 1: CAATCTGAATTCCGGTCTCCC
# DNA 2: TGGTGGCTACGACGGGATT
# B3: GAACAGU (DNA:RNA)
# RNA: GGGAGACCGGAAUUCAGAUUGUCCGAACAGUUUAAAUCCCGUCGUAGCCACCA
# DNA 1: CAATCTGAATTCCGGTCTCCC
# DNA 2: TGGTGGCTACGACGGGATT
# B4: ACGUGUG (DNA:RNA)
# RNA: B1 RNA with U25A, U27G, C29G, A31G
# DNA 1: CAATCTGAATTCCGGTCTCCC
# DNA 2: TGGTGGCTACGACGGGATT
# B5: CCCUACC (DNA:RNA)
# RNA: B1 RNA with U25C, U27C, C29A, U30C, A31C
# DNA 1: CAATCTGAATTCCGGTCTCCC
# DNA 2: TGGTGGCTACGACGGGATT
# B6: UAUCCCC (DNA:RNA)
# RNA: B1 RNA with C26A, U28C, U30C, A31C
# DNA 1: CAATCTGAATTCCGGTCTCCC
# DNA 2: TGGTGGCTACGACGGGATT
# B7: AUUUAGC (DNA:RNA)
# RNA: B3 RNA with G25A, A26U, A27U, C28U, U31C
# DNA 1: CAATCTGAATTCCGGTCTCCC
# DNA 2: TGGTGGCTACGACGGGATT
# B8: CCCGUAG (DNA:RNA)
# RNA: B1 RNA with U25C, U27C, U28G, C29U, U30A, A31G
# DNA 1: CAATCTGAATTCCGGTCTCCC
# DNA 2: TGGTGGCTACGACGGGATT
# B9: CCUGGAG (DNA:RNA)
# RNA: B1 RNA with U25C, U28G, C29G, U30A, A31G
# DNA 1: CAATCTGAATTCCGGTCTCCC
# DNA 2: TGGTGGCTACGACGGGATT
# B10: GCAGUAG (DNA:RNA)
# RNA: B3 RNA with A26C, C28G, A29U, G30A, U31G
# DNA 1: CAATCTGAATTCCGGTCTCCC
# DNA 2: TGGTGGCTACGACGGGATT
# B11: CAGGUCU (DNA:RNA)
# RNA: B3 RNA with G25C, A27G, C28G, A29U, G30C
# DNA 1: CAATCTGAATTCCGGTCTCCC
# DNA 2: TGGTGGCTACGACGGGATT
# B12: CAUUAAC (DNA:RNA)
# RNA: B3 RNA with G25C, A27U, C28U, G30A, U31C
# DNA 1: CAATCTGAATTCCGGTCTCCC
# DNA 2: TGGTGGCTACGACGGGATT
# B13: UGCAUUC (DNA:RNA)
# RNA: B1 RNA with C26G, U27C, U28A, C29U, A31C
# DNA 1: CAATCTGAATTCCGGTCTCCC
# DNA 2: TGGTGGCTACGACGGGATT
# B14: UGCAUAC (DNA:RNA)
# RNA: B1 RNA with C26G, U27C, U28A, C29U, U30A, A31C
# DNA 1: CAATCTGAATTCCGGTCTCCC
# DNA 2: TGGTGGCTACGACGGGATT
# B15: UUCAUGC (DNA:RNA)
# RNA: B3 RNA with G25U, A26U, A27C, C28A, A29U, U31C
# DNA 1: CAATCTGAATTCCGGTCTCCC
# DNA 2: TGGTGGCTACGACGGGATT
# B16: UGCACCC (DNA:RNA)
# RNA: B1 RNA with C26G, U27C, U28A, U30C, A31C
# DNA 1: CAATCTGAATTCCGGTCTCCC
# DNA 2: TGGTGGCTACGACGGGATT
# B17: UGCGUCC (DNA:RNA)
# RNA: B1 RNA with C26G, U27C, U28G, C29U, U30C, A31C
# DNA 1: CAATCTGAATTCCGGTCTCCC
# DNA 2: TGGTGGCTACGACGGGATT
# B18: UGCAUUG (DNA:RNA)
# RNA: B1 RNA with C26G, U27C, U28A, C29U, A31G
# DNA 1: CAATCTGAATTCCGGTCTCCC
# DNA 2: TGGTGGCTACGACGGGATT
# B19: UGCAUCG (DNA:RNA)
# RNA: B1 RNA with C26G, U27C, U28A, C29U, U30C, A31G
# DNA 1: CAATCTGAATTCCGGTCTCCC
# DNA 2: TGGTGGCTACGACGGGATT
# B20: UGCAUCC (DNA:RNA)
# RNA: B1 RNA with C26G, U27C, U28A, C29U, U30C, A31C
# DNA 1: CAATCTGAATTCCGGTCTCCC
# DNA 2: TGGTGGCTACGACGGGATT
# B21: GUCCUGC (DNA:RNA)
# RNA: B3 RNA with A26U, A27C, A29U, U31C
# DNA 1: CAATCTGAATTCCGGTCTCCC
# DNA 2: TGGTGGCTACGACGGGATT
# B22: UGCAUAG (DNA:RNA)
# RNA: B1 RNA with C26G, U27C, U28A, C29U, U30A, A31G
# DNA 1: CAATCTGAATTCCGGTCTCCC
# DNA 2: TGGTGGCTACGACGGGATT
# B23: UGCUGCA (DNA:RNA)
# RNA: B1 RNA with C26G, U27C, C29G, U30C
# DNA 1: CAATCTGAATTCCGGTCTCCC
# DNA 2: TGGTGGCTACGACGGGATT
# B24: UGCAUGC (DNA:RNA)
# RNA: B3 RNA with G25U, A26G, A27C, C28A, A29U, U31C
# DNA 1: CAATCTGAATTCCGGTCTCCC
# DNA 2: TGGTGGCTACGACGGGATT
# B25: AACCCAG (DNA:RNA)
# RNA: B3 RNA with G25A, A27C, A29C, G30A, U31G
# DNA 1: CAATCTGAATTCCGGTCTCCC
# DNA 2: TGGTGGCTACGACGGGATT
# B26: CCAAUCA (DNA:RNA)
# RNA: B1 RNA with U25C, U27A, U28A, C29U, U30C
# DNA 1: CAATCTGAATTCCGGTCTCCC
# DNA 2: TGGTGGCTACGACGGGATT
# B27: UCAGUGG (DNA:RNA)
# RNA: B3 RNA with G25U, A26C, C28G, A29U, U31G
# DNA 1: CAATCTGAATTCCGGTCTCCC
# DNA 2: TGGTGGCTACGACGGGATT
# B28: AGUUGAG (DNA:RNA)
# RNA: B1 RNA with U25A, C26G, C29G, U30A, A31G
# DNA 1: CAATCTGAATTCCGGTCTCCC
# DNA 2: TGGTGGCTACGACGGGATT
# B29: AUAGCCG (DNA:RNA)
# RNA: B3 RNA with G25A, A26U, C28G, A29C, G30C, U31G
# DNA 1: CAATCTGAATTCCGGTCTCCC
# DNA 2: TGGTGGCTACGACGGGATT
# B30: AAGUGAG (DNA:RNA)
# RNA: B3 RNA with G25A, A27G, C28U, A29G, G30A, U31G
# DNA 1: CAATCTGAATTCCGGTCTCCC
# DNA 2: TGGTGGCTACGACGGGATT
# B31: UGCGUGG (DNA:RNA)
# RNA: B3 RNA with G25U, A26G, A27C, C28G, A29U, U31G
# DNA 1: CAATCTGAATTCCGGTCTCCC
# DNA 2: TGGTGGCTACGACGGGATT
# B32: UGCCUGG (DNA:RNA)
# RNA: B3 RNA with G25U, A26G, A27C, A29U, U31G
# DNA 1: CAATCTGAATTCCGGTCTCCC
# DNA 2: TGGTGGCTACGACGGGATT
# B33: UGCAUUA (DNA:RNA)
# RNA: B1 RNA with C26G, U27C, U28A, C29U
# DNA 1: CAATCTGAATTCCGGTCTCCC
# DNA 2: TGGTGGCTACGACGGGATT
# B34: UGCAUGG (DNA:RNA)
# RNA: B3 RNA with G25U, A26G, A27C, C28A, A29U, U31G
# DNA 1: CAATCTGAATTCCGGTCTCCC
# DNA 2: TGGTGGCTACGACGGGATT
# B35: UGCGUCA (DNA:RNA)
# RNA: B1 RNA with C26G, U27C, U28G, C29U, U30C
# DNA 1: CAATCTGAATTCCGGTCTCCC
# DNA 2: TGGTGGCTACGACGGGATT
# B36: UGCAUGA (DNA:RNA)
# RNA: B1 RNA with C26G, U27C, U28A, C29U, U30G
# DNA 1: CAATCTGAATTCCGGTCTCCC
# DNA 2: TGGTGGCTACGACGGGATT
# B37: UCCUGCA (DNA:RNA)
# RNA: B1 RNA with U27C, C29G, U30C
# DNA 1: CAATCTGAATTCCGGTCTCCC
# DNA 2: TGGTGGCTACGACGGGATT
# B38: UGCAUCA (DNA:RNA)
# RNA: B1 RNA with C26G, U27C, U28A, C29U, U30C
# DNA 1: CAATCTGAATTCCGGTCTCCC
# DNA 2: TGGTGGCTACGACGGGATT
# B39: UGCAUAA (DNA:RNA)
# RNA: B1 RNA with C26G, U27C, U28A, C29U, U30A
# DNA 1: CAATCTGAATTCCGGTCTCCC
# DNA 2: TGGTGGCTACGACGGGATT
# Target: T1, RBFOX1 RRM RbFoxmut (Fox-RRM*)
# Test: EMSA; HiTS-Eq, 1 nM pool, 10 min; buffer printed only for the single-RNA assays: 10 mM Tris pH 7.5, 150 mM NaCl, 3.4 mM EDTA, 0.001% NP-40, 30 C
# Details: tags: His6 N-terminal (pET28a); label: 5' 32P
# Method in brief: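 Purified RbFox RRM, wild type or mutant, was incubated for 10 min in 50 µL with 1 nM of a 5′-radiolabelled RNA pool carrying 7 randomized nucleotides, whose flanks were annealed to DNA oligonucleotides, over a series of increasing protein concentrations. Unbound RNA was resolved on 8% native PAGE, cut out, reverse-transcribed, barcoded by PCR and sequenced on an Illumina HiSeq 2500. Relative association constants were derived from changes in read counts for each RNA species versus the control reaction and normalised to the cognate motif.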
row,Binder,binding signal
1,B1,0.0886 KA relative to UGCAUGU
2,B2,0.101 KA relative to UGCAUGU
3,B3,0.0727 KA relative to UGCAUGU
4,B4,0.203 KA relative to UGCAUGU
5,B5,0.0909 KA relative to UGCAUGU
6,B6,0.0611 KA relative to UGCAUGU
7,B7,0.134 KA relative to UGCAUGU
8,B8,0.101 KA relative to UGCAUGU
9,B9,0.113 KA relative to UGCAUGU
10,B10,0.122 KA relative to UGCAUGU
11,B11,0.0783 KA relative to UGCAUGU
12,B12,0.113 KA relative to UGCAUGU
13,B13,0.13 KA relative to UGCAUGU
14,B14,0.161 KA relative to UGCAUGU
15,B15,0.13 KA relative to UGCAUGU
16,B16,0.127 KA relative to UGCAUGU
17,B17,0.091 KA relative to UGCAUGU
18,B18,0.494 KA relative to UGCAUGU
19,B19,0.922 KA relative to UGCAUGU
20,B20,0.421 KA relative to UGCAUGU

row,Binder,binding signal
1,B21,0.104 KA relative to UGCAUGU
2,B22,0.146 KA relative to UGCAUGU
3,B23,0.251 KA relative to UGCAUGU
4,B24,1.29 KA relative to UGCAUGU
5,B25,0.0936 KA relative to UGCAUGU
6,B26,0.0737 KA relative to UGCAUGU
7,B27,0.101 KA relative to UGCAUGU
8,B28,0.133 KA relative to UGCAUGU
9,B29,0.119 KA relative to UGCAUGU
10,B30,0.137 KA relative to UGCAUGU
11,B31,0.138 KA relative to UGCAUGU
12,B32,0.233 KA relative to UGCAUGU
13,B33,0.163 KA relative to UGCAUGU
14,B34,0.935 KA relative to UGCAUGU
15,B35,0.155 KA relative to UGCAUGU
16,B36,0.692 KA relative to UGCAUGU
17,B37,0.24 KA relative to UGCAUGU
18,B38,0.565 KA relative to UGCAUGU
19,B39,0.146 KA relative to UGCAUGU
